Drawing on ChEMBL document CHEMBL4513216, “Probing the Open Global Health Chemical Diversity Library for Multistage-Active Starting Points for Next-Generation Antimalarials” (ACS Infect Dis, 2020), this text covers INHIBITION for 104 molecules.

Among all 69,000 compounds or so, about 8,600 (12%) showed an effect of 50% or more. This excerpt belongs to a sample that is enriched for strong results.

The test system of the assay is Plasmodium berghei. The assay can be described thus: Screen against P. berghei liver stage (PbLuc), transformed with Luciferase, at 10uM. It counts as functional, HepG2. The conditions noted are these: tested at 10 uM.
Regarding `Nc1cc2c(nn1)CCN(C(=O)c1cccc3c1OCCO3)C2`, the INHIBITION is recorded as 44.2%.

`CCn1cc(CN2CCCN(C(=O)c3c(C)oc(C)c3C)CC2)cn1`: the INHIBITION stood at 15.6%. For `Cc1nn(C)c(C)c1CC(=O)NCc1cccnc1N1CCOCC1`, the INHIBITION came out at 1.48%. Regarding `CC(C)c1nccc(CN2CCCC(O)(CN(C)C)CC2)n1` (centres undefined), the INHIBITION came out at -3.55%.

With `COc1ccc(C2CCCN2C(=O)NCCCn2cccn2)cc1` (centres undefined), the INHIBITION worked out at 56%. Next, `C[C@H]1CN(C)C[C@@]12COCCN(C(=O)Cc1ccccc1)C2`: -21.7%. Next, `CCc1oc(C(=O)N[C@@H]2c3ccccc3C[C@@H]2O)cc1C`: 12.9%; `CCOc1ncccc1CNS(=O)(=O)N1CCOCC1`: -8.28%. Next, `Fc1ccc(-c2cnc(C3CCNCC3)cn2)cc1`: 37.85%; `Cc1nc(C)c(CCN2CCC(Oc3ccccc3F)CC2)s1`: 86.4%. Turning to `Cc1ccc(CNc2n[nH]c(C)n2)cc1`, the INHIBITION came out at 46.6%. With `CCCc1nc(C)cc(NCCc2nnc(N)s2)n1`, the INHIBITION came out at -16.9%. The figure for `O=C(N1CCOCC1)N1C2CCC(O)(CC2)C1CN1CCOCC1` (centres undefined) is 44.2%. Next, `Cc1cccc(NC(=O)CNC(=O)Cn2ncc(Cl)c(Cl)c2=O)c1C`: 5.14%; `C[C@@H]1CN(C2(C(=O)N3CCOCC3)Cc3ccccc3C2)C[C@H](C)O1`: 21%; `CC(C)CC(NCc1ccsc1)c1ccccn1` (centres undefined): 44.6%. For the molecule `CCS(=O)(=O)c1ccc2c(c1)OCCO2`, the INHIBITION came to 77.8%. Consider `CN(CCCNC(=O)c1ccc(C#N)cc1)CC(F)(F)F`, for which the INHIBITION was 21.8%. As for `Nc1ncc(-c2ccc(C(F)(F)F)cc2)c(C2CCCNC2)n1` (centres undefined), the INHIBITION was 70.1%. Next, `Cc1cccc(-c2nc3cc(S(=O)(=O)N4CCCC4)ccc3n2C)n1`: -7.53%; `CC(C)c1nn(C)c(N(C)C)c1CNCc1ccnc(N(C)C)c1`: -10.8%; `CC(c1nc(C2CC2)no1)N1CCN(CCCN2CCCC2=O)CC1` (centres undefined): -2.53%. For the molecule `CCc1nccn1C1CCCN(C(=O)COCC(F)(F)F)C1` (centres undefined), the INHIBITION was 45.6%.

`Cn1ccnc1CN1CCC(F)(F)C2(CCN(c3cnccn3)C2)C1` (centres undefined): the INHIBITION worked out at -38.9%. In the case of `O=C(CCc1ccsc1)NS(=O)(=O)Cc1ccon1`, the INHIBITION is given as 55.4%. In the case of `CNc1nc(C)c(C(=O)N2CCCCC2CCN2CCOCC2)s1` (centres undefined), the INHIBITION is recorded as 13.6%. On to `Cc1cc(C(=O)N2CCC3(CCN3Cc3ccc(F)cc3)C2)no1` (centres undefined), for which the INHIBITION is recorded as -6.05%.

With `CNC(=O)COc1ccc(CNc2c(Cl)cccc2C#N)cc1`, the INHIBITION was found to be 60.1%. The figure for `CC(=O)c1c(F)cccc1N1CCC(Cc2cccnc2)CC1` is 83.4%; for `COc1cccc(-c2c[nH]c(C3CCCN3)n2)c1` (centres undefined) it is -8.45%; for `Cc1cc(C)nc(NC2CCCN(CCCc3ccccc3)C2)n1` (centres undefined) it is 31.1%. For the molecule `NC1(C(=O)NCC2CCCN(Cc3ccccc3F)C2)CCCC1` (centres undefined), the INHIBITION turned out to be 42.4%.

As to `Cn1cc(CC2CC(=O)N(Cc3ccccc3OC(F)F)C2=O)cn1` (centres undefined), the INHIBITION is given as 33.1%. Next, `CC(=O)NCCNC(=O)c1cnc2c(c1)nc(-c1ccccc1Cl)n2C`: -76.5%.

As to `CC(C)(C)c1cn2c(n1)C(CNCc1cnn3ccccc13)CCC2` (centres undefined), the INHIBITION came out at 51.1%. The figure for `CCC(CC)C(=O)NCCc1ccn(-c2ccccc2)n1` is 15.6%; for `Cc1nc(C(=O)N2CCN(S(C)(=O)=O)CC2)c(-c2cccc(F)c2)s1` it is 17.7%; for `COCc1ccc(CN[C@H]2C[C@@H](Cc3cc(CCO)on3)C2(C)C)o1` it is 30.5%. Next, `CCS(=O)(=O)c1ccccc1N1CCC(N)CC1`: 31.8%; `COC1CCC[C@@H]2CN(Cc3csc(C)n3)C[C@H]12` (some centres undefined): 40.3%. The figure for `Cc1cccc(N2CCOCC3(C2)CN(c2cnn(C)c2)C(=O)CO3)n1` (centres undefined) is 44.4%; for `Cc1nn(C)c(Cl)c1C1CCCN1CC(=O)N1CCCCC1` (centres undefined) it is -3.21%.

With `O=C(O)COc1ccc(Cl)cc1CN1CCC2(CCNCC2)CC1`, the INHIBITION is given as 5.46%. In the case of `N#CC1Sc2nnc(-c3ccccc3Br)n2N=C1N` (centres undefined), the INHIBITION came out at 16.2%. The figure for `Cc1nc(-c2nc(C(=O)NC3CC3)c3ccccn23)cn1C(C)C` is 43%; for `COc1ccc(OCCN(C)Cc2nc3c(cnn3C)c(=O)[nH]2)cc1` it is 38.8%. The figure for `CCNC(=O)[C@@H]1C[C@H](NC(=O)Cc2ccsc2)CN1Cc1ccc(C)o1` is 24.6%; for `Cc1cc(NCc2cc3n(n2)CCCN(C(=O)C2CCC2)C3)nc(N)n1` it is 80.2%; for `Cc1cc(C(C)NCCN2CCC(N(C)C)CC2)c(C)s1` (centres undefined) it is 46.6%. The figure for `O=C(Cc1ccc(F)c(Br)c1)N1CCN(CCO)CC1` is 66.7%; for `COCCc1noc(CN2CC(n3nc(C)cc3C)C2)n1` it is -57.4%; for `c1cn(-c2nccnc2C2CCCN(C3CCOCC3)C2)cn1` (centres undefined) it is 18.805%. As for `Cc1cc(N2CCOCC2)nc(N(C)CCO)c1C#N`, the INHIBITION was 12.3%. `CC(=O)Nc1ccc2nc(CN(C)Cc3snnc3C)ccc2c1`: the INHIBITION is 11.4%. In the case of `CCS(=O)(=O)CCN1CCC(N(C)Cc2noc(C(C)C)n2)C1` (centres undefined), the INHIBITION is 21.2%. On to `CCc1ncncc1C(=O)NCCNS(=O)(=O)c1ccc(C)cc1`, for which the INHIBITION turned out to be -70.7%.

As to `CN(C)C(=O)C1CCN(c2cncc(-n3cccn3)n2)CC1`, the INHIBITION was 41.4%.

On to `Cc1n[nH]c(C)c1NC(=O)c1cccc(OCC(F)(F)F)n1`, for which the INHIBITION is given as -14.9%. For `CC1CCN(C[C@H]2CN3CC[C@H]2C[C@@H]3CNC(=O)Nc2ccsc2)CC1`, the INHIBITION was 77.7%. Consider `CC(c1ccc(F)cc1)N1CCN(Cc2nccn2C)CC1` (centres undefined), for which the INHIBITION was 11.9%. Regarding `CCn1ccc(NC(=O)CCc2c(C)noc2C)n1`, the INHIBITION is reported as 38.7%. Turning to `Cc1cc(C(=O)NC(C)c2nnn[nH]2)c2cccc(C)c2n1` (centres undefined), the INHIBITION is listed as 60%. The figure for `Cc1nc(-c2cc(C(=O)NCCN3CCOCC3)c3ccccn23)cs1` is -11.6%. Next, `Cc1nccn1CCNC(=O)C1(C)CC(c2ccccc2)=NO1` (centres undefined): -1.16%. With `CC(C)n1cnnc1CN(C)C(=O)c1ccc[nH]1`, the INHIBITION is -5.19%. The figure for `Cn1nccc1CNS(=O)(=O)c1cc(F)ccc1Br` is 6.02%. The figure for `Cc1nccn1-c1ccc(=O)n(CCNC(=O)Cc2ccccc2)n1` is 13.8%; for `CS(=O)(=O)N1CC2(CCCN(CC3CC3)C2)Cc2ccccc21` (centres undefined) it is 54.9%. Next, `O=C1CC[C@H]2[C@H](CCN2C(=O)C2CCOC2)N1Cc1ccncc1` (some centres undefined): 54.7%. Regarding `Cc1nc(-c2ccncc2)ncc1C(C)NC(=O)CN1CCCCC1` (centres undefined), the INHIBITION came to 35.8%. For `CNC(=O)Cc1noc(Cc2ccc3c(c2)CCCC3)n1`, the INHIBITION is listed as 15.9%.

On to `Cc1noc([C@@]23CCO[C@@H]2CCN(C(=O)c2ccsc2)C3)n1`, for which the INHIBITION is recorded as -15.3%. Take `CN1CCOC(CNCc2coc(-c3ccccc3)n2)C1` (centres undefined): the INHIBITION stood at 22.5%. Regarding `O=C(NCc1cnn2ccccc12)NC1CCCC1`, the INHIBITION came out at -16.4%. Next, `CCN(CC)C(CNC(=O)c1ccc(S(=O)(=O)NC)cc1)c1ccco1` (centres undefined): 6.12%.

For `Cc1ncsc1C(=O)N1CCC(O)(CN2CCc3ccccc3C2)C1` (centres undefined), the INHIBITION is given as 45.6%. The figure for `Cc1ccc(CN2CCN(C(=O)c3ccc(Br)o3)CC2)cc1` is 92.8%; for `CN(C)CCn1c(=O)oc2ccc(NC(=O)N3CCCCCC3)cc21` it is 17.5%.

As for `Cc1ccc(C(=O)N2CCC[C@@H]2Cn2nnc3c(O)nc(C)nc32)cc1`, the INHIBITION came to 23.4%. Next, `CC(O)CCn1ccc2[nH]c(=O)c(C#N)cc2c1=O` (centres undefined): -1.09%; `CCC1c2ccsc2CCN1C(=O)NCc1cccnc1OC` (centres undefined): 9.383%. The figure for `O=S(=O)(N1CCCCCC1)N1CCc2sccc2C1` is 20.8%; for `CCOC(=O)c1ccccc1NC(=O)CN(C)Cc1ccccc1Cl` it is 68.9%; for `CNC(=O)c1cc2c(nc1N(C)C)CCN(c1ncc(F)cn1)CC2` it is 50.3%. The figure for `O=C1NC2(CCN(Cc3ccc(F)cc3)CC2)CC1c1ccncc1` (centres undefined) is 35.4%. In the case of `Cc1cc(NC(=O)NC2CCCc3c2cnn3CCO)n(C)n1` (centres undefined), the INHIBITION is reported as -39.9%. Next, `COc1cccc(C(=O)N2CCN(C(=O)CCCn3ccnc3)CC2)c1`: 40.9%; `CCN(C)C[C@@H]1CN(S(=O)(=O)c2cccc(C#N)c2)C[C@@H]1CO`: 36.2%; `CNC(=O)c1ccc(CNC(=O)c2ccc(Cl)cc2F)cc1`: -8.675%. Take `Cc1ccc(C(=O)NC2CCN(C(C)C)C2)c(=O)[nH]1` (centres undefined): the INHIBITION is 20.8%. The figure for `CCS(=O)(=O)c1nnc([C@@H](N)Cc2ccccc2)o1` is 11.6%; for `CN1CCCN(C(=O)c2nc3c(o2)CN(C(=O)c2cccnc2)C3)CC1` it is 1.9%; for `COCCCNC(=O)Cc1nc(-c2ccncc2)n[nH]1` it is 77.7%. Next, `CN1C(=O)CCC12CCCN(C(=O)c1ccncc1F)C2` (centres undefined): -12.2%; `NC(=O)c1cc(NC(=O)N2CCCCCC2)ccc1F`: -7.9%; `Cc1cnn(CC2CN(CCS(C)(=O)=O)CCO2)c1` (centres undefined): -31.4%. Next, `CCn1c(N)nc2cc(C(=O)NCCCc3ccccn3)cnc21`: 11.8%; `COc1cc(CN2CCCCCC2c2cccs2)cc(OC)c1O` (centres undefined): 50.8%; `CCC(CO)N(Cc1cccnc1)C(=O)c1ccc(C)[nH]c1=O` (centres undefined): 35.1%. Consider `Cc1ccccc1OCCn1cnc2oc(C)c(C(=O)O)c2c1=O`, for which the INHIBITION was -16.3%.

Take `CCN(CC)Cc1ccc(C(=O)N2CCCC2c2cnn(C)c2)o1` (centres undefined): the INHIBITION was 57%. Consider `Cc1csc(NC(=O)c2ccc(NC(=O)N3CCOCC3)cc2)n1`, for which the INHIBITION is -37.4%.

Regarding `CNC(=O)c1cn[nH]c1C1CCCN1C(=O)c1ccccn1` (centres undefined), the INHIBITION came out at -20.6%.

As to `Cn1cc(CNC2CC3(CCN(CC4CC4)CC3)c3ccccc32)cn1` (centres undefined), the INHIBITION amounted to -40.4%.
